# The panel holds about 83,000 compounds, 20% with a hit somewhere; the sample as a whole holds those more often.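 Compound tested at a single concentration for 48 hours in 96-well plates; a percent growth value below 10 was scored as active.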 Values without a mark were called inactive. The source made the active and inactive calls.
# Key:
# Assay in all cases: NCI-60 one-dose screen, 48 h (100 = growth as untreated, 0 = no growth, -100 = all killed)
# Settings in all cases: 10 µM
# SR leukemia = test system: SR leukemia
# RPMI-8226 leukemia = test system: RPMI-8226 leukemia
# OVCAR-8 ovarian = test system: OVCAR-8 ovarian
# OVCAR-5 ovarian = test system: OVCAR-5 ovarian
# OVCAR-4 ovarian = test system: OVCAR-4 ovarian
# SK-OV-3 ovarian = test system: SK-OV-3 ovarian
# IGROV1 ovarian = test system: IGROV1 ovarian
# OVCAR-3 ovarian = test system: OVCAR-3 ovarian
# HS 578T breast = test system: HS 578T breast
# NCI/ADR-RES ovarian = test system: NCI/ADR-RES ovarian
# T-47D breast = test system: T-47D breast
# BT-549 breast = test system: BT-549 breast
# MDA-MB-435 melanoma = test system: MDA-MB-435 melanoma
# SW-620 colon = test system: SW-620 colon
# MCF7 breast = test system: MCF7 breast
# HCT-116 colon = test system: HCT-116 colon
# HCC-2998 colon = test system: HCC-2998 colon
# KM12 colon = test system: KM12 colon
Compound,growth (SR leukemia),growth (RPMI-8226 leukemia),growth (OVCAR-8 ovarian),growth (OVCAR-5 ovarian),growth (OVCAR-4 ovarian),growth (SK-OV-3 ovarian),growth (IGROV1 ovarian),growth (OVCAR-3 ovarian),growth (HS 578T breast),growth (NCI/ADR-RES ovarian),growth (T-47D breast),growth (BT-549 breast),growth (MDA-MB-435 melanoma),growth (SW-620 colon),growth (MCF7 breast),growth (HCT-116 colon),growth (HCC-2998 colon),growth (KM12 colon)
CNC(=O)c1cc(Oc2ccc(NC(=O)Nc3ccc(Cl)c(OC4CCCCC4)c3)c(F)c2)ccn1,42.2%,19.9%,40.7%,88.8%,28.6%,72.8%,62.9%,33.8%,66%,47.6%,5.13% (active),72.6%,45.3%,62.9%,27.8%,11.9%,82.6%,26.2%
CCc1c(C)[nH]c(=O)c(C(N)=O)c1C#N,91.7%,105%,104%,109%,115%,100%,107%,116%,95.5%,119%,94.1%,97.4%,101%,97.7%,97%,95.7%,87.7%,106%
Nc1nc(SCC#CCCl)c2[nH]cnc2n1,29.9%,36.2%,71.2%,90.8%,43.1%,49.6%,25.4%,54.5%,73.6%,67%,37.2%,44.8%,46.7%,40.8%,34.6%,39%,100%,60.6%
O=C(OCc1ncc(-c2ccc(C(F)(F)F)cc2)c(NC2CCCCCC2)n1)c1c(F)c(F)c(F)c(F)c1F,39.4%,-6.54% (active),44.1%,88.3%,49.4%,91.8%,63.7%,29.8%,65.3%,96.3%,28.3%,67.8%,57.3%,64.5%,51%,52.6%,84.2%,45.6%

# Source: PubChem BioAssay (NCI)
